Source: PubChem BioAssay
Shown are actives, neighbours in structure and some others; about 11% of the full set was active somewhere.
NS1 inh: qHTS Assay for Inhibitors of Influenza NS1 Protein Function; Potency, µM (top dose mostly 46.1 µM), for the others: at the highest dose activity, positive = more growth; AID 2326, 2010; hit rate 0.4% among 270,000; calls by dose curve; note: actives are rising curves; nearly all actives have a fitted effect of over 50% in size
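Recovery from NS1-induced slow growth read by OD600 in budding yeast switched to galactose assay medium (pH 6.0, -URA) at 1:100 dilution. Compound 23 nl per well; the matching strain lacking NS1 serves as control.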
VACV Venus inh: qHTS for Stage-Specific Inhibitors of Vaccinia Orthopoxvirus: Venus Reporter Primary qHTS. Vaccinia virus Venus reporter expression, fluorescence. Potency, µM (series often up to 36.5 µM), for the others: top-dose activity change, negative = inhibition, usual class: inhibitors. hit rate 0.46% among 330,000. AID 720580, 2013; calls by dose curve; tested in A549 cells; note: % is set by controls: 0 for no effect and ±100 for the full control effect; nearly all actives have a fitted effect of over 30% in size
HCV inh: qHTS Assay for Inhibitors of Hepatitis C Virus (HCV); Huh7.5.1 HCVcc-Cre infection, luciferase reporter, 44 h; Potency, µM (doses to about 41.8 µM), without a hit: at the top dose activity change, negative = inhibition, hits mostly inhibitors; hit rate 3.4% among 340,000; note: % is set by controls: 0 for no effect and ±100 for the full control effect
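After 44 h co-culture of compound, cells and HCVcc-Cre (~0.5 moi), substrate is added for 15 min at room temperature and luciferase measured over 15 sec. Cells were seeded at 1,000/well and pre-cultured 4 h.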
Pf growth 48h: Primary qHTS for delayed death inhibitors of the malarial parasite plastid, 48 hour incubation. P. falciparum luciferase growth in erythrocytes, 48 h. Potency, µM (doses to about 28.7 µM), without a hit: top-dose activity change, negative = inhibition, hits mostly inhibitors. hit rate 5.9% among 310,000; note: % is set by controls: 0 for no effect and ±100 for the full control effect
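Luminescence readout; reporter = integrated firefly luciferase in P. falciparum. RBC culture at 2% hematocrit, 0.1% parasitemia final, 37 C/5% CO2; decreased signal taken as growth inhibition.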
Vaccinia mCherry: qHTS for Stage-Specific Inhibitors of Vaccinia Orthopoxvirus: mCherry Reporter Primary qHTS | hit rate 0.63% among 310,000 | Potency, µM (series often up to 36.5 µM), without a hit: at the top dose activity change, negative = inhibition, most hits filed as inhibitors | Vaccinia virus mCherry reporter infection, fluorescence | AID 720579, 2013; calls by dose curve; tested in A549 cells; note: % is set by controls: 0 for no effect and ±100 for the full control effect; nearly all actives have a fitted effect of over 35% in size
Pf growth 96h: Primary qHTS for delayed death inhibitors of the malarial parasite plastid, 96 hour incubation; P. falciparum luciferase reporter growth, 96 h; Potency, µM (top dose mostly 28.7 µM), inactives show top-dose activity change, negative = inhibition, hits mostly inhibitors; hit rate 6.9% among 320,000; AID 504834, 2011; note: % is set by controls: 0 for no effect and ±100 for the full control effect
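P. falciparum expressing integrated firefly luciferase, in erythrocytes at 2% hematocrit, 0.05% parasitemia, incubated with compounds 96 h at 37 C, 5% CO2. Growth inhibition read as loss of luminescence; two-generation exposure targets delayed-death apicoplast inhibitors.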
Numbers without * were called inactive; [ ] = remark or other dose. Unless noted, calls come from the whole dose curve; as a rule, active = well fitted inhibition curve with a large enough effect; inconclusive = small, poorly fitted or top-dose-only effect, or another doubt; inactive = no such curve, though single readings can be large or run the other way. Potency is the fitted concentration of half-maximal effect.

What do the screens show for `FC(F)(F)C1=CC(c2ccc(Br)cc2)=NCCN1`?
NS1 inh: 6%; VACV Venus inh: -21%; HCV inh: -6%; Pf growth 48h: inconclusive; Pf growth 96h: 6.6µM*

How did CCN1CCN(Cc2ccc(NC(=O)c3ccc(C)c(/C=C/c4cnc(Nc5cc(N6CCNCC6)nc(C)n5)cn4)c3)cc2C(F)(F)F)CC1 do in these assays?
NS1 inh: -20%; VACV Venus inh: 8.9µM*; HCV inh: inconclusive; Pf growth 48h: inconclusive; Vaccinia mCherry: inconclusive; Pf growth 96h: inconclusive

Results for Cc1ccc(-c2cc(C(=O)Nc3c(C#N)cnn3C)no2)cc1 ?
NS1 inh: -6%; VACV Venus inh: -2%; HCV inh: 7%; Pf growth 48h: 20%; Vaccinia mCherry: -10%

How did COc1ccc(-c2cc(-c3c(O)c(OC)c4occc4c3OC)[nH]n2)cc1OC do in these assays?
NS1 inh: -47%; VACV Venus inh: inconclusive; HCV inh: 11µM*; Pf growth 48h: inconclusive; Vaccinia mCherry: -6%; Pf growth 96h: 0%[5.75 µM]

Results for COc1ccc(CCNC(=O)CCNC(=O)c2ccc(Cl)cc2)cc1OC ?
NS1 inh: 5%; VACV Venus inh: -4%; HCV inh: 2%; Pf growth 48h: -11%; Vaccinia mCherry: -15%; Pf growth 96h: inconclusive

Results for O=C(CCC1N=C2c3ccccc3N=C(SCc3cccc(Cl)c3)N2C1=O)N1CCN(c2ccccc2)CC1 (configuration not stated) ?
VACV Venus inh: inconclusive; Vaccinia mCherry: 8.9µM*

How did Cc1ccc(C[n+]2cccc(-c3ccccc3)c2)c(C)c1 do in these assays?
NS1 inh: -3%; VACV Venus inh: -13%; HCV inh: inconclusive; Pf growth 48h: 0.93µM*; Vaccinia mCherry: -27%; Pf growth 96h: 0.33µM*

What do the screens show for `COc1cc(C(=O)Nc2ccc(OCc3cc(=O)n4cccc(C)c4n3)cc2)cc(OC)c1OC`?
VACV Venus inh: inconclusive; Vaccinia mCherry: 8.9µM*

What do the screens show for `Cc1[nH]ccc(=O)c1OCc1ccccc1`?
NS1 inh: 6%; VACV Venus inh: 5%; HCV inh: -14%; Pf growth 48h: -5%; Vaccinia mCherry: -4%; Pf growth 96h: 0%

Results for CCC(Oc1ccccc1)C(=O)Nc1ccc(OCc2cc(=O)n3ccccc3n2)cc1 (configuration not stated) ?
VACV Venus inh: -18%; Vaccinia mCherry: -4%

How did CC(=O)Nc1cc2nn(-c3ccccc3)nc2cc1C do in these assays?
NS1 inh: 1%; HCV inh: 10%; Pf growth 48h: 171%; Pf growth 96h: 13µM*

What do the screens show for `O=C(Nc1ccc(-c2nc3cccnc3s2)cc1)c1ccco1`?
NS1 inh: -11%; VACV Venus inh: inconclusive; HCV inh: inconclusive; Pf growth 48h: -39%; Vaccinia mCherry: inactive; Pf growth 96h: -23%

Results for CC1(C)N=C(N)N=C(N)N1CCCCc1ccccc1 ?
NS1 inh: -14%; VACV Venus inh: 1µM*; HCV inh: inconclusive; Vaccinia mCherry: 0.71µM*

What do the screens show for `N#C/C(=N/Nc1ccc([N+](=O)[O-])cc1)C(=N)N1CCCCC1`?
VACV Venus inh: -13%; HCV inh: 3%; Pf growth 48h: 329%; Vaccinia mCherry: inactive; Pf growth 96h: inconclusive

Results for Cc1ccc(C(=O)N2CCN3C(=O)c4ccccc4C23c2ccccc2)cc1 (configuration not stated) ?
NS1 inh: -6%; VACV Venus inh: -1%; HCV inh: -1%; Pf growth 48h: inconclusive; Vaccinia mCherry: -8%; Pf growth 96h: inconclusive

What do the screens show for `Cc1c(C(=O)Nc2cccc(C(F)(F)F)c2)oc2ccc(S(=O)(=O)N(C)C3CCCCC3)cc12`?
VACV Venus inh: -14%; Vaccinia mCherry: -13%

What do the screens show for `COc1cccc(C(=O)NCC2CCCN2S(=O)(=O)c2ccccc2)c1` (configuration not stated)?
VACV Venus inh: -2%; HCV inh: 3%; Pf growth 48h: inconclusive; Vaccinia mCherry: inactive; Pf growth 96h: 12µM*

Results for CC(=O)NC(c1cccc([N+](=O)[O-])c1)c1ccc2cccnc2c1O (configuration not stated) ?
NS1 inh: -24%; VACV Venus inh: inconclusive; HCV inh: 1.8µM*; Pf growth 48h: -62%; Vaccinia mCherry: inconclusive; Pf growth 96h: 346%

How did CCNS(=O)(=O)c1ccc(CCC(=O)NCCc2ccc(OC)cc2)cc1 do in these assays?
VACV Venus inh: -9%; HCV inh: inconclusive; Pf growth 48h: 9%; Vaccinia mCherry: -26%; Pf growth 96h: 3%[5.75 µM]

Results for Cc1ccc(C)c(SCC(=O)Nc2cccnc2Cl)c1 ?
HCV inh: -10%; Pf growth 48h: 10µM*; Pf growth 96h: inconclusive

Results for CC(OC(=O)c1ccc2c(c1)OCO2)C(=O)NC1CCCCC1C (configuration not stated) ?
VACV Venus inh: -8%; HCV inh: inconclusive; Pf growth 48h: -7%; Vaccinia mCherry: -11%; Pf growth 96h: 5%

Results for O=C(O)C1=C[C@H](C2CC2)C[C@H](OCc2ccc(CO)cc2)O1 ?
VACV Venus inh: 3%; HCV inh: 16%; Vaccinia mCherry: inactive

Results for COc1ccc(/C=C(/NC(=O)c2ccco2)C(=O)N2CCCCCC2)cc1OC ?
NS1 inh: 9%; VACV Venus inh: -8%; HCV inh: 16%; Pf growth 48h: 3%; Vaccinia mCherry: -9%; Pf growth 96h: 12µM*

How did CCC(C(=O)NC1CCCC1)N(C(=O)Cn1nnc(-c2ccc(C)o2)n1)c1ccc(F)cc1 (configuration not stated) do in these assays?
NS1 inh: 2%; VACV Venus inh: -2%; HCV inh: -23%; Pf growth 48h: -2%; Vaccinia mCherry: -15%; Pf growth 96h: 12µM*
